In PubChem BioAssay (NCI) one finds growth inhibition data, which are given here for 40 compounds.

Compounds without any hit were thinned out: in the full panel of roughly 79,000, 15% have a hit. A number with no mark means an inactive call. Cut-off read from the data, not from the text of the source: active = growth inhibition above about 70%; inactive = the rest.

This assay in a line: NCI Yeast Anticancer Drug Screen. Data for the rad50 strain (AID 155).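 Note: 0% = growth of vehicle-only cultures of the same strain.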 As to conditions: S. cerevisiae rad50 strain growth inhibition; at 50.0 µM; active compounds read high. The method, then:
Growth inhibition of yeast strains with defined genetic alterations is measured as a screen for potential anti-cancer activity. Selected strains with alterations in DNA damage repair or cell cycle control were exposed to compounds and growth inhibition was measured relative to vehicle treated controls. The strain used in this assay is rad50
As for `Cc1nc2ccccc2c2nnc(SCC(=O)N(Cc3ccccc3)c3ccccc3)n12`, the growth inhibition was 6.9%.

With `Cc1ccc(C(=O)NC2c3ccccc3Oc3ccccc32)cc1`, the growth inhibition is -0.25%.

As for `CCOC(=O)/C(C#N)=C/c1cccc(C)c1`, the growth inhibition was -19.4%.

Regarding `CC(=O)Cc1cc(-c2cc(CC(C)=O)[nH]n2)n[nH]1`, the growth inhibition is -45.1%.

Turning to `CC1=CC(C)(C)NC(=S)N1c1ccc(S(=O)(=O)O)c2cccc(S(=O)(=O)O)c12`, the growth inhibition was -4.8%.

For `O=C(O)CSCSCC(=O)O`, the growth inhibition is 1.45%.

As to `CCN(CC)CCCC(C)Nc1ccnc(/C=C/c2ccc(Cl)cc2)c1` (stereo not given), the growth inhibition was 2.75%.

In the case of `O=C(Cc1ccccc1)Cc1ccccc1`, the growth inhibition was -1.55%.

For the compound `C1CNC(C2=NCCN2)=N1`, the growth inhibition was -4.85%.

In the case of `Nc1nc(N)c2cc(S(=O)(=O)c3cccc(C(F)(F)F)c3)ccc2n1`, the growth inhibition was 34%.

Take `O=C(O)c1cccc([N+](=O)[O-])c1O`: the growth inhibition is -41.4%.

As for `CC(=O)NC(N)=S`, the growth inhibition is 2.3%.

Take `NC(=S)CN1CCOCC1`: the growth inhibition is -2.6%.

On to `CCOC(=O)C(C#N)Cc1ccccc1` (stereo not given), for which the growth inhibition is -0.85%.

Take `COc1ccccc1N1CCN(C(=S)Nc2ccccc2)CC1`: the growth inhibition is 32.3%.

For `O=C(NC1CCCCC1)OCc1c(COC(=O)NC2CCCCC2)c(-c2ccc(Cl)c(Cl)c2)n2c1CCC2`, the growth inhibition is 16%.

Take `Cc1cc(=O)[nH]c(NN=C2CCCC2)n1`: the growth inhibition was -27.9%.

As for `COc1ccc(C2OC(N)=C(O)C2=O)cc1OC` (stereo not given), the growth inhibition was -4.25%.

As to `CC(=O)OC(C(=O)O)c1ccccc1` (stereo not given), the growth inhibition is 15.9%.

On to `N#CSc1cc(S(N)(=O)=O)ccc1N`, for which the growth inhibition was 5.65%.

For `CCOC(=O)CCCC(=O)OCC`, the growth inhibition was 20.8%.

Consider `CC1CCC(C(=O)O)N1` (stereo not given), for which the growth inhibition was 29.6%.

Consider `COc1cc([C@@H]2c3cc4c(cc3[C@H](O)[C@H]3COC(=O)[C@H]23)OCO4)cc(OC)c1OC`, for which the growth inhibition is -4.8%.

Regarding `COc1cc(/C=C(\C#N)C(=O)c2ccccc2)ccc1OCc1ccccc1`, the growth inhibition is -1.1%.

Consider `O=c1[nH]n(-c2ccccc2)c(=O)cc1Cl`, for which the growth inhibition is -0.9%.

As to `COc1ccc(C2(O)CCCCC2)cc1`, the growth inhibition is 17.7%.

For `Nc1ccc(N)c([N+](=O)[O-])c1`, the growth inhibition was -30.9%.

For `O=P(O)(O)OCC(O)CO` (stereo not given), the growth inhibition was -4.6%.

Take `CNC(=O)c1ccccc1CC1(O)c2ccccc2Oc2ccccc21`: the growth inhibition is 0.4%.

On to `Cc1ccccc1C1N=C2Oc3ccccc3C=C2C(=O)N1` (stereo not given), for which the growth inhibition was 10.7%.

With `COc1cc(-c2ccc(NC(=O)NC3CC3)c(OC)c2)ccc1NC(=O)NC1CC1`, the growth inhibition was -26.9%.

In the case of `CCCNc1ccc(C2=NCCCN2)cc1`, the growth inhibition was 0.55%.

With `Cc1nc2ccccc2c(C(=O)O)c1O`, the growth inhibition was 9.45%.

With `CSc1[nH]c(=O)ncc1F`, the growth inhibition is 4.15%.

As to `c1ccc(Sc2ccccc2)cc1`, the growth inhibition is -4.6%.

For the compound `Cc1c(O)cnc2nn(-c3ccccc3)c(=N)n12`, the growth inhibition was 19.5%.

As to `Cc1cc(C)cc(NCCC#N)c1`, the growth inhibition was 15.5%.

`CN(C)/N=C/c1ccccc1O`: the growth inhibition is 1%.

With `OCCN1CCOCC1`, the growth inhibition is 31.9%.

For `O=C1N(C[P+](c2ccccc2)(c2ccccc2)c2ccccc2)CCCN1C[P+](c1ccccc1)(c1ccccc1)c1ccccc1`, the growth inhibition is 17.4%.
